High-throughput results from PubChem.
Most compounds without a hit are left out; they make up all but 17% or so of the library.
S2 tox – Viability Counterscreen for Primary qHTS for Inhibitors of ATXN expression; Potency, µM (doses to about 56.7 µM), hits mostly cytotoxic; hit rate 0.49% among 400,000; S2 cells (HEK-293 line with an ATXN2-luciferase reporter) viability, CellTiter-Fluor protease fluorescence, 24 h; also: nearly all actives have a fitted effect of over 40% in size
TDP1 cell CPT – qHTS for Inhibitors of human tyrosyl-DNA phosphodiesterase 1 (TDP1): qHTS in cells in presence of CPT; Potency, µM (doses to about 46.2 µM), inactives show top-dose activity change, negative = growth inhibition, hits mostly inhibitors; AID 686979, 2013; chicken DT40 Tdp1-/-;hTDP1 cells + 20 nM CPT, ATP luminescence, 48 h; hit rate 12% among 420,000; also: % is scaled to controls: 0 for no effect and ±100 for the full control effect; nearly all actives have a fitted effect of over 55% in size
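Chicken DT40 Tdp1-/- cells complemented with human TDP1, 400 cells/well, exposed to compounds plus 20 nM camptothecin for at least 48 h at 37 C; viability read as ATP content by CellTiter-Glo luminescence.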
TDP1 cell noCPT – qHTS for Inhibitors of human tyrosyl-DNA phosphodiesterase 1 (TDP1): qHTS in cells in absence of CPT | DT40 Tdp1-/- hTDP1 cells, no CPT, ATP luminescence, 48 h | Potency, µM (top dose mostly 46.2 µM), for the others: top-dose activity change, negative = growth inhibition, usual class: inhibitors | hit rate 15% among 420,000 | AID 686978, 2013; also: % is scaled to controls: 0 for no effect and ±100 for the full control effect; nearly all actives have a fitted effect of over 55% in size
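Chicken DT40 Tdp1-/- cells complemented with human TDP1, screened without camptothecin (DMSO vehicle only), 400 cells/well. Compounds pin-transferred, cells incubated at 37 °C for at least 48 hr. Growth read as ATP-dependent luminescence (CellTiter-Glo, 30 min at RT).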
TGFb SMAD3 inh – qHTS for Inhibitors of TGF-b; Potency, µM (series often up to 46.1 µM), without a hit: at the top dose activity, negative = inhibition, usual class: inhibitors; hit rate 1.2% among 410,000; AID 588855, 2011; HepG2 CAGA-GFP TGF-b/SMAD3 reporter, GFP fluorescence, 18 h; TGF-beta stimulated, 500 pg/mL final; also: % is scaled to controls: 0 for no effect and ±100 for the full control effect; nearly all actives have a fitted effect of over 65% in size
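First, reporter cells (HEPG2 CAGA-GFP) rested 2 h at 37 degrees C. Next, compounds were pinned in and TGF-beta added to 500 pg/mL final. After 18 h, GFP was imaged per cell and summed per well.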
ATXN2 expr inh – Primary qHTS for Inhibitors of ATXN expression. HEK-293 ATXN2-luciferase reporter, luminescence, 24 h. Potency, µM (highest dose often 57 µM), without a hit: at the highest dose activity change, negative = inhibition, most hits filed as inhibitors. hit rate 0.72% among 360,000; also: % is scaled to controls: 0 for no effect and ±100 for the full control effect; nearly all actives have a fitted effect of over 55% in size
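qHTS (up to 57 uM final) was run with 24 h compound exposure of reporter cells at 37 °C. Each well was multiplexed: SteadyGlo luminescence measured ATXN2-luciferase expression after a fluorogenic Gly-Phe-AFC viability readout (25 uM final).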
HepG2 tox – qHTS for Inhibitors of TGF-b: Cytotox Counterscreen; hit rate 0.76% among 410,000; Potency, µM (highest dose often 46.1 µM), inactives show top-dose activity change, negative = cytotoxicity, hits mostly cytotoxic; HepG2 CAGA-GFP viability, ATP luminescence, 18 h
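HepG2 CAGA-GFP cells (1000/well, DMEM with 1% FBS) received compound, then TGF-beta at 500 pg/mL final, and were incubated 18 hours at 37 degrees C. Viability was read by CellTiter-Glo luminescence. Media-only wells were set as complete cell-killing and DMSO as no toxicity.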
The depositor's hits bear a star; i = inactive; u = inconclusive; x = no result shown; [ ] = another dose, or the depositor's remark. Calls follow the shape of the dose curve; as a rule, active = well fitted curve in the direction sought with a large enough effect; inconclusive = small, poorly fitted or top-dose-only effect, or another doubt; inactive = no such curve, though single readings can be large; an effect the other way counts as inactive or inconclusive. Potency is read from the fitted curve at half-maximal effect.

SMILES	S2 tox	TDP1 cell CPT	TDP1 cell noCPT	TGFb SMAD3 inh	ATXN2 expr inh	HepG2 tox
O=C(CNCCC1=CCCCC1)Nc1ccc(N2CCCCCC2)cc1	x	21µM*	21µM*	16µM*	u	-108%
COc1ccc(S(=O)(=O)N2CCOC2CNC(=O)C(=O)NCCN2CCOCC2)cc1C (centres undefined)	i	14%	-5%	-13%	7%	1%
CC(C)(C)n1ncc2c(=O)n(CC(=O)Nc3ccccc3)cnc21	i	-27%	-28%	-48%	4%	-3%
COC(=O)c1ccc2nc(-c3ccc(OC)c(OC)c3)c(Cc3ccc(OC)cc3C)n2c1	i	u	26µM*	u	-6%	3%
CC(=O)OC1(C)C=Cc2ccccc2C1=NS(=O)(=O)c1ccccc1 (centres undefined)	u	u	23µM*	-14%	x	-18%
Cc1ccc(OCC(=O)N2N=C(c3ccc(Cl)cc3)CC2c2ccco2)c([N+](=O)[O-])n1 (centres undefined)	i	u	u	5%	-22%	-2%
CCOC(=O)C1(Cc2cccc(OC)c2)CCN(Cc2cnc(C)s2)CC1	i	-3%	u	-7%	-30%	1%
COc1ccccc1N(CC(=O)NCCSc1ccccc1)S(=O)(=O)c1ccc(C)cc1	i	u	16µM*	u	-16%	-19%
CCOc1ccc(NC(=O)c2ccc(NC(=O)N3CCSc4ncccc43)cc2)cc1	x	-20%	-29%	-22%	x	-14%
Cc1c(NC(=O)COc2c(F)c(F)c(F)c(F)c2F)c(=O)n(-c2ccccc2)n1C	i	-7%	-11%	-28%	0%	-27%
CCOC(=O)c1n[nH]n(-c2cc(Cl)cc(Cl)c2)c1=O	i	1%	-4%	-7%	-3%	9%
Cc1ccc(C(=O)COC(=O)CN2C(=O)C3C4CCC(C4)C3C2=O)cc1[N+](=O)[O-] (centres undefined)	i	u	u	0%	9%	-5%
CCCCn1c(SCC(=O)N2CCC(C)CC2)nc2ccsc2c1=O	i	u	15µM*	-25%	-10%	-20%
Cc1cccc(NC(=O)c2ccc(S(=O)(=O)N3CCC(C)CC3)cc2)n1	i	u	16µM*	-20%	-8%	-14%
O=C(Cn1cc(SCc2ccccc2F)c2ccccc21)N1CCCCCC1	x	23µM*	u	u	x	-30%
CN1C(=O)/C(=C\C=C2/CCCN2C)N(C)C1=S	i	-17%	8%	7%	22%	-8%
C#Cc1cccc(Nc2ncnc3cc(OC)c(OCCCCCCC(=O)NO)cc23)c1	x	x	x	x	-39%	x
Cn1c(=O)c(=O)n(C)c2cc([N+](=O)[O-])c([N+](=O)[O-])cc21	i	15µM*	18µM*	-2%	-16%	-1%
N#C/C(=C\c1ccc(O)c(O)c1)C(=O)Nc1ccccc1	u	24µM*	10µM*	28%	15%	-20%
CC(C)c1ccc(NC(=O)CSc2nc3ncccc3[nH]2)cc1	i	u	26µM*	1%	x	-19%
COc1ccc(CNC(=O)Cn2nnc(-c3ccc(C(F)(F)F)cc3)n2)cc1	i	-14%	-18%	14%	0%	-9%
O=C(O)/C=C\c1cccc(-n2nnnc2SCc2ccccc2F)c1	i	2%	24%	7%	-2%	9%
COc1cc(C(C)=O)ccc1OCC(=O)Nc1ccc(S(=O)(=O)N2CCCCC2)cc1	u	-95%	0.46µM*	-1%	x	0%
COc1ccccc1N1CCN(c2csc3ccccc3c2=O)CC1	u	u	u	-7%	-3%	-24%
Cc1cccc(-c2cc3nc4c(c(N5CCOCC5)n3n2)CCCC4)c1	i	18µM*	23µM*	u	75%	-25%
SMILES	S2 tox	TDP1 cell CPT	TDP1 cell noCPT	TGFb SMAD3 inh	ATXN2 expr inh	HepG2 tox
COc1ccc(C(=O)NC(=O)NC2(C(Cl)(Cl)Cl)OCCO2)cc1	i	-14%	6%	-2%	89%[11.3 µM]	-2%
O=C(C1CCN(S(=O)(=O)c2cccc3nonc23)CC1)N1CCN(c2ccccc2)CC1	i	u	23µM*	-15%	-18%	-9%
Clc1ccccc1N1CCN(c2ncnc3c2c(-c2ccccc2)cn3-c2ccccc2)CC1	x	u	21µM*	-9%	x	-1%
CC1(Cc2ccccc2F)C(=O)Nc2c(Cl)ccc(Cl)c21 (centres undefined)	i	u	u	u	-11%	-12%
CN(CC1COc2ccccc2O1)C(=O)c1ccc(Cl)c(S(=O)(=O)N2CCCCCC2)c1 (centres undefined)	i	16µM*	u	u	-21%	-20%
CC(Oc1ccccc1)C(=O)N1CCN(S(=O)(=O)c2ccc(OC(F)(F)F)cc2)CC1 (centres undefined)	i	18µM*	u	4%	x	-2%
COc1ccc(-c2csc(N(CCCN(C)C)C(=O)c3ccc(OC)c(OC)c3)n2)cc1	i	u	-35%	-20%	x	-48%
Cc1ccc2[nH]c(=O)c(CN(Cc3ccccc3)Cc3nnnn3Cc3ccccc3)cc2c1	x	u	13µM*	4%	x	5%
Cc1ccc(S(=O)(=O)CCc2nnc(NC(=O)CCl)s2)cc1C	i	15µM*	13µM*	-23%	6%	-45%
Cc1ccc(NC(=S)N(CCN(C)C)Cc2cc3cc(C)cc(C)c3[nH]c2=O)cc1	i	u	4.6µM*	-9%	-1%	-24%
CCOC(=O)c1ccc(N2C(=O)c3[nH]nc(-c4ccc(C)cc4)c3C2c2ccc(O)c(OCC)c2)cc1 (centres undefined)	u	18µM*	23µM*	u	u	-26%
